Assay outcomes as filed in PubChem BioAssay.
Shown are actives, neighbours in structure and some others; about 4.8% of the full set was active somewhere.
ssDAF12 agonist – activates DAF-12 receptor from parasite S. stercoralis. HEK293 ssDAF-12/GRIP1 lit1-tk-luc reporter, luminescence; % of 3 µM dafachronic acid response. 370,000 tested, 1% active. activation, % at 6.8 µM;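 active = activation above the mean over all tested compounds plus 3 SD, cut at about 0.9% in these data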
SMARCA2 act – increases SMARCA2 function in MMTV reporter cells | MG213 cells, MMTV-luciferase reporter, dexamethasone, overnight | activation, % at 9.1 µM | 370,000 tested, 1% active; in the data active = activation above about 7.8%
DAX1 inh-1 – NR0B1 (DAX1) inhibition; AID 504766; inhibition, % at 6.75 µM; P51843; HEK293 Gal4-DAX1 luciferase reporter, luminescence; 340,000 tested, 0.99% active;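 active = inhibition above the mean over all tested compounds plus 3 SD, cut at about 4.2% in these data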;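 note: inhibition shows as a rise in luminescence from relieved DAX1 repression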
Target sequence (P51843 207-470 limits assumed): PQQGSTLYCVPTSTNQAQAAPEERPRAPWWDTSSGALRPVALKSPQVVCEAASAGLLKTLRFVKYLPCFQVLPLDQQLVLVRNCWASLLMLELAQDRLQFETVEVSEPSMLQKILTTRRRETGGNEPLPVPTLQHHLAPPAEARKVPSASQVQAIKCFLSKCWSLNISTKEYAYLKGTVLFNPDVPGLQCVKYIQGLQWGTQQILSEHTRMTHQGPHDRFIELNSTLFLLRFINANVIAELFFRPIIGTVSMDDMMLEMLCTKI
hcDAF12 agonist – H. contortus DAF-12 activation, primary screen; activation, % at 6.8 µM; HEK293 hcDAF-12 lit1-tk-luc reporter, luminescence; 0% DMSO, 100% Δ7-dafachronic acid; 370,000 tested, 1.4% active;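 active = activation above the mean of all tested compounds plus 3 SD, cut at about 5.5% in these data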
DAX1 inh-2 – blocks DAX1 repression of SF-1 activated StAR promoter; HEK293T StAR-luciferase reporter, SF-1/DAX-1 repression relief; inhibition, % at 6.8 µM; 370,000 tested, 1.1% active; AID 652010;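 active = inhibition above the mean over all tested compounds plus 3 SD, cut at about 3.6% in these data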;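 note: higher inhibition means more luminescence from relief of DAX-1 repression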
hgDAF12 agonist – agonists of H. glycines DAF-12 nuclear receptor; AID 687014; 370,000 tested, 1.8% active; HEK293 GAL4-hgDAF12 UAS-luciferase reporter, agonist luminescence; normalized to butyrate control; activation, % at 6.8 µM;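 active = activation above a cutoff set at the mean of all screened compounds plus 3 SD, cut at about 10% in these data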
SMARCA2 conf – confirmation of SMARCA2 (BRM) function activators. shares compounds with SMARCA2 act. MG213 cells, MMTV-luciferase with dexamethasone, luminescence, overnight; MG213 cells expressing E1A, Rb sequestered; DMSO wells 0%, reference activator 100%. activation, % at 9.1 µM. 3,500 tested, 30% active. AID 652260;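 active = activation above its plate's cutoff, the mean activation of tested wells plus 3 SD, cut at about 7.9% in these data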
VP16 Luc act – counter-screen for SMARCA2 activators: GAL4-VP16 luciferase reporter activation. shares compounds with SMARCA2 act. HEK293 GAL4-VP16 pG5luc reporter, luciferase luminescence; scaled: DMSO wells 0%, SAHA wells 100%. activation, % at 9.1 µM. 3,500 tested, 41% active;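 active = activation above the solvent-only control well mean plus 3 SD, averaged across control plates, cut at about 5.2% in these data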
Hits are given with their value; n = inactive; x = no result shown.

SMILES | ssDAF12 agonist | SMARCA2 act | DAX1 inh-1 | hcDAF12 agonist | DAX1 inh-2 | hgDAF12 agonist | SMARCA2 conf | VP16 Luc act
O=S1(=O)N[C@H](Cc2ccccc2)COc2cc(Br)ccc21 | n | n | x | n | n | n | x | x
COc1ccnc(Oc2ccc3ccccc3c2)c1C#N | n | 14 | n | n | n | n | n | 7.9
COc1ccc(OC)c(S(=O)(=O)Nc2c(F)cccc2F)c1 | n | 10.0 | n | n | n | n | n | n
CC1CCC2(CC1)NC(=O)N(CC(=O)Nc1ccc3c(c1)OCCO3)C2=O (configuration not stated) | n | 12 | n | n | n | n | 10 | n
CC(SCc1cc(=O)n2c([nH]c3ccccc32)c1C#N)C(=O)O (configuration not stated) | n | 11 | n | n | n | n | n | n
COc1cccc(C(=O)N/N=C/C(Br)=C/c2ccccc2)c1 | n | 12 | n | n | n | n | n | n
O=C(CSc1nnc(-c2ccncc2)n1CC1CCCO1)Nc1cccc(O)c1 (configuration not stated) | n | 8.3 | n | n | n | n | n | n
CCOC(=O)c1cnc2c(-c3ccccc3)c(C)nn2c1N | n | n | n | n | n | n | x | x
CCN(CC)CCNc1ccc(C)c2sc3ccc(O)cc3c(=O)c12 | n | 8.4 | n | n | n | n | 18 | n
C=CCN1[C@@H](C)COc2cc(N3CCCC3)ccc2S1(=O)=O | n | n | x | n | n | n | x | x
O=C(N/N=C/c1cccnc1)c1ccco1 | n | 10 | n | n | n | n | n | n
COC(=O)c1sccc1NC(=O)CSc1ccccc1NC(=O)CNC(C)C | n | n | n | n | n | n | x | x
Cc1ccccc1OCC(=O)NC1=NCCS1 | n | 9.0 | n | n | n | n | n | 12
CCOC(=O)Nc1ccc2c(C)cc(=O)oc2c1 | n | 11.4 | n | n | n | 10.9 | n | 8.7
CCOC(=O)c1ccc(CNCc2ccc(C)cc2)cc1 | n | 9.1 | n | n | n | n | n | n
COc1ccc(-c2nnc(SCC#N)o2)cc1 | n | n | n | n | n | n | x | x
C[C@@H]1CCN(C2CC2)S(=O)(=O)c2ccc(N3CC[C@@H](O)C3)cc2O1 | n | n | x | n | n | n | x | x
Clc1ccccc1N1CCN(Cc2c[nH]c3ccccc23)CC1 | n | n | n | n | n | n | x | x
CCOC(=O)[C@@]12CCC3=C1N(CCC3)C(=O)[C@H](CC(=O)N1CCOCC1)C2 | n | n | x | n | n | n | x | x
COC(=O)c1ccc2[nH]c(C(C)(C)O)c(C)c2c1 | n | 8.2 | n | n | n | n | n | n
CC(=O)c1ccc(OCC(=O)N(CCC2=CCCCC2)c2c(N)n(Cc3ccccc3)c(=O)[nH]c2=O)cc1 | n | n | n | n | n | n | x | x
Clc1ccc(OCCSc2ncccn2)cc1 | n | 8.0 | n | n | n | n | n | 5.5
O=C(O)c1cccc(N/N=C/c2cc(Br)cc(Br)c2O)c1 | n | n | n | n | n | n | x | x
C#CCN1CC(COc2ccccc2)Oc2cccc(Oc3ccc(C(C)C)cc3)c2S1(=O)=O (configuration not stated) | n | n | x | n | n | n | x | x
COc1cccc(CN(C)C(=O)c2ccc3c(=O)n4c(nc3c2)CCC4)c1 | n | n | n | n | n | n | x | x
Clc1ccc(-c2nnc(-c3ccco3)o2)cc1 | n | 13 | n | n | n | n | 8.0 | 8.3
COc1cccc(C(=O)Nc2nnc(-c3cccs3)s2)c1 | n | 8.3 | n | n | n | 10.6 | 11.6 | 13.5
